Results as given in PubChem BioAssay (Tox21).
Results filed as inconclusive are left out. Entries that show only a call come without a potency. More than one record can exist for a structure, and the calls need not agree. Activity calls are given as the source filed them. Unless noted, calls come from the whole dose curve.

Molecular target: Nuclear receptor ROR-gamma (Homo sapiens) (UniProt P51449)
Assay: qHTS assay to identify small molecule antagonists of the retinoid-related orphan receptor gamma (ROR-gamma) signaling pathway (AID 1159521; active = well fitted inhibition curve with a large enough effect in the repeat runs;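 note: CHO cells with doxycycline inducible ROR-gamma driving an RORE luciferase reporter; top concentration of the series differs between compounds; nearly all actives have a fitted effect of over 50% in size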)
Settings: Tet-on RORgamma CHO cells, RORE-luciferase, 16 h; series mostly up to 92.4 µM; activity change, negative = inhibition: at the top concentration
Method in brief: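 Readout: ONE-Glo luciferase luminescence, 30 min at room temperature. System: Tet-on RORγ CHO, RORE-LUC. Sequence: compound 2 h, doxycycline 1 uM final, 16 h at 37 C.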

With `CC(C)(C)OOC(C)(C)C` as the compound, how does the Potency read?
Its Potency is “inactive”.

For `Cc1ccccc1O`, which Potency is on record?
Its Potency is “inactive”.

For `c1ccc(OP(Oc2ccccc2)Oc2ccccc2)cc1`, which Potency is on record?
The Potency was “inactive”.

Tested on: not listed separately
Assay: qHTS assay to identify small molecule agonists of the AP-1 signaling pathway - cell viability counter screen (AID 1159525); note: nearly all actives have a fitted effect of over 55% in size; note: potency is the fitted concentration of half-maximal effect
Settings: ME-180 AP-1-bla cells viability, ATP luminescence, 5 h; series mostly up to 76.8 µM; viability change, negative = cytotoxic: at the top concentration
Method in brief: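 Intracellular ATP by Cell Titer Glo luminescence (30 min, RT) in the same ME-180 AP-1-bla wells after the 5 h compound exposure at 37 °C. Normalised to tetra n-octyl ammonium bromide and DMSO controls.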

For `COC(=O)c1ccccc1C(=O)OC`, which Potency is on record?
Its Potency is “inactive”.

For `O=c1n(Cl)c(=O)n(Cl)c(=O)n1Cl`, which Potency is on record?
The Potency was “inactive”.

For `Oc1ccccc1Cl`, which Potency is on record?
Its Potency is “inactive”.

For `O=C1CCCN1`, which Potency is on record?
Its Potency is “inactive”.

For `Clc1ccc(Cl)cc1`, which Potency is on record?
Its Potency is “inactive”.

For `O=c1[nH]c(=O)[nH]c(=O)[nH]1`, which Potency is on record?
Its Potency is “inactive”.

With `CNC(=O)Oc1ccccc1OC(C)C` as the compound, how does the Potency read?
The Potency was “inactive”.

With `CC(=O)C=C(C)C` as the compound, how does the Potency read?
The Potency was “inactive”.

For `CCOC(=O)c1ccccc1C(=O)OCC`, which Potency is on record?
The Potency was “inactive”.

For `C1CC2OC2CC1C1CO1` (centres undefined), which Potency is on record?
The Potency was “inactive”.

With `COC(=O)NC(=S)Nc1ccccc1NC(=S)NC(=O)OC` as the compound, how does the Potency read?
The Potency was “inactive”.

Which Potency does the source give for `COC(=O)c1ccccc1N` here?
The Potency was “inactive”.

With `Cc1ccc(N)cc1N` as the compound, how does the Potency read?
The Potency was “inactive”.

With `[O-][Cl+2]([O-])O` as the compound, how does the “viability change, negative = cytotoxic” value read?
Its value is -5.1% (inactive).

For `O=[N+]([O-])c1ccccc1`, which Potency is on record?
Its Potency is “inactive”.

Which Potency does the source give for `O=NN1CCCC1` here?
Its Potency is “inactive”.

With `O=NN1CCCCCCC1` as the compound, how does the Potency read?
The Potency was “inactive”.

With `CN(C)CCO` as the compound, how does the Potency read?
Its Potency is “inactive”.

For `CCC[CH2][Sn]([Cl])([Cl])[Cl]`, which Potency is on record?
The Potency was “inactive”.

Which Potency does the source give for `C#CCN(C)[C@H](C)Cc1ccccc1` here?
Its Potency is “inactive”.

For `CC(C)NC(=O)N1CC(=O)N(c2cc(Cl)cc(Cl)c2)C1=O`, which Potency is on record?
The Potency was “inactive”.

For `c1ccc(-c2ccccc2)cc1`, which Potency is on record?
Its Potency is “inactive”.

Which Potency does the source give for `Cc1cc(Cl)ccc1O` here?
Its Potency is “inactive”.

Which Potency does the source give for `CCC[N+](=O)[O-]` here?
The Potency was 15.2 µM (active) and inactive.

For `Cc1ccc([N+](=O)[O-])cc1C`, which Potency is on record?
Its Potency is “inactive”.

Which Potency does the source give for `C=CC(N)=O` here?
Its Potency is “inactive”.

With `C=CCO` as the compound, how does the Potency read?
Its Potency is “inactive”.

With `CC1OC(C)OC(C)O1` (centres undefined) as the compound, how does the Potency read?
Its Potency is “inactive”.

Which Potency does the source give for `C[C@]12CC[C@H]3[C@@H](CC[C@@]45O[C@@H]4C(O)=C(C#N)C[C@]35C)[C@@H]1CC[C@@H]2O` here?
The Potency was “inactive”.

For `O=S(=O)(c1ccc(Cl)cc1)c1cc(Cl)c(Cl)cc1Cl`, which Potency is on record?
Its Potency is “inactive”.

For `Nc1ccc(Br)cc1`, which Potency is on record?
The Potency was “inactive”.

For `COc1ccc2c3c1O[C@H]1[C@@H](O)C=C[C@H]4[C@@H](C2)N(C)CC[C@@]341`, which Potency is on record?
The Potency was “inactive”.

For `O=[N+]([O-])c1ccc(Oc2ccc(Cl)cc2Cl)cc1`, which Potency is on record?
Its Potency is “inactive”.

With `CC(C)(C)OOC(C)(C)C` as the compound, how does the Potency read?
Its Potency is “inactive”.

Which Potency does the source give for `Cc1ccccc1O` here?
Its Potency is “inactive”.

With `c1ccc(OP(Oc2ccccc2)Oc2ccccc2)cc1` as the compound, how does the Potency read?
The Potency was “inactive”.

Tested on: not listed separately
Assay: qHTS assay to identify small molecule agonists of the AP-1 signaling pathway (AID 1159526)
Settings: ME-180 (cervical carcinoma) AP-1-bla reporter, beta-lactamase FRET ratio, 5 h; series mostly up to 76.8 µM; activation: at the top concentration

With `COC(=O)c1ccccc1C(=O)OC` as the compound, how does the Potency read?
Its Potency is “inactive”.

For `O=c1n(Cl)c(=O)n(Cl)c(=O)n1Cl`, which Potency is on record?
The Potency was “inactive”.

With `Oc1ccccc1Cl` as the compound, how does the Potency read?
Its Potency is “inactive”.

With `O=C1CCCN1` as the compound, how does the Potency read?
Its Potency is “inactive”.

With `Clc1ccc(Cl)cc1` as the compound, how does the Potency read?
The Potency was “inactive”.

For `O=c1[nH]c(=O)[nH]c(=O)[nH]1`, which Potency is on record?
The Potency was “inactive”.

With `CNC(=O)Oc1ccccc1OC(C)C` as the compound, how does the Potency read?
Its Potency is “inactive”.

Which “activation” value does the source give for `CC(=O)C=C(C)C` here?
Its value is 2.72% (inactive).

With `CCOC(=O)c1ccccc1C(=O)OCC` as the compound, how does the Potency read?
Its Potency is “inactive”.

For `C1CC2OC2CC1C1CO1` (centres undefined), which “activation” value is on record?
The value was -0.0534% (inactive).

Which Potency does the source give for `COC(=O)NC(=S)Nc1ccccc1NC(=S)NC(=O)OC` here?
Its Potency is “inactive”.

For `COC(=O)c1ccccc1N`, which Potency is on record?
Its Potency is “inactive”.

Which Potency does the source give for `Cc1ccc(N)cc1N` here?
Its Potency is “inactive”.

With `[O-][Cl+2]([O-])O` as the compound, how does the Potency read?
The Potency was “inactive”.

For `O=[N+]([O-])c1ccccc1`, which “activation” value is on record?
The value was 0.128% (inactive).

For `O=NN1CCCC1`, which “activation” value is on record?
Its value is -0.199% (inactive).

Which Potency does the source give for `O=NN1CCCCCCC1` here?
The Potency was “inactive”.

Which “activation” value does the source give for `CN(C)CCO` here?
The value was -0.317% (inactive).

For `CCC[CH2][Sn]([Cl])([Cl])[Cl]`, which “activation” value is on record?
Its value is -0.0708% (inactive).

Which Potency does the source give for `C#CCN(C)[C@H](C)Cc1ccccc1` here?
The Potency was “inactive”.

With `CC(C)NC(=O)N1CC(=O)N(c2cc(Cl)cc(Cl)c2)C1=O` as the compound, how does the Potency read?
Its Potency is “inactive”.

With `c1ccc(-c2ccccc2)cc1` as the compound, how does the “activation” value read?
The value was -2% (inactive).

For `Cc1cc(Cl)ccc1O`, which “activation” value is on record?
The value was 0.411% (inactive).

With `CCC[N+](=O)[O-]` as the compound, how does the “activation” value read?
Its value is -3.68% (inactive).

For `Cc1ccc([N+](=O)[O-])cc1C`, which Potency is on record?
The Potency was “inactive”.

Which Potency does the source give for `C=CC(N)=O` here?
Its Potency is “inactive”.

With `C=CCO` as the compound, how does the Potency read?
Its Potency is “inactive”.

Which Potency does the source give for `CC1OC(C)OC(C)O1` (centres undefined) here?
The Potency was “inactive”.

Which Potency does the source give for `C[C@]12CC[C@H]3[C@@H](CC[C@@]45O[C@@H]4C(O)=C(C#N)C[C@]35C)[C@@H]1CC[C@@H]2O` here?
Its Potency is “inactive”.

Which “activation” value does the source give for `Nc1ccc(Br)cc1` here?
The value was 9.35% (inactive).

For `COc1ccc2c3c1O[C@H]1[C@@H](O)C=C[C@H]4[C@@H](C2)N(C)CC[C@@]341`, which Potency is on record?
The Potency was “inactive”.

With `O=[N+]([O-])c1ccc(Oc2ccc(Cl)cc2Cl)cc1` as the compound, how does the “activation” value read?
Its value is -0.818% (inactive).

For `CC(C)(C)OOC(C)(C)C`, which Potency is on record?
Its Potency is “inactive”.

For `Cc1ccccc1O`, which Potency is on record?
The Potency was “inactive”.

For `c1ccc(OP(Oc2ccccc2)Oc2ccccc2)cc1`, which Potency is on record?
The Potency was “inactive”.
